High-throughput results: PubChem, National Center for Advancing Translational Sciences (NCATS)
S-ASM inh – Inhibitors of Secretory Acid Sphingomyelinase (S-ASM): qHTS; actives 0.006% (n = 340,000); AID 504937, 2011; placental ASM, HMU-PC fluorogenic substrate, 60 min; Potency, µM (doses to about 57.5 µM), inactives show top-dose activity change, negative = inhibition, hits mostly inhibitors; also: potency is read from the fitted curve at half-maximal effect
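Fluorogenic HMU-PC substrate (9 uM final) is turned over by placental ASM in 60 min at 37 C after a 10 min compound preincubation. Reaction ended by alkaline stop (pH 10), with fluorescence read at 386/447 nm.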
Integrin act MD – qHTS for Activators of Integrin-Mediated Alleviation for Muscular Dystrophy. alpha7betagal myoblasts, beta-gal FDG fluorescence, 48 h. Potency, µM (highest dose often 38.3 µM), inactives show top-dose activation, hits mostly activators. actives 0.064% (n = 350,000). AID 624291, 2012;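 also: potency is read from the fitted curve at half-maximal effect; 100% = response of the positive control SU9516; nearly all actives have a fitted effect of over 60% in size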
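alpha7betagal+/- myoblasts (passage 13, 250/well) treated 48 h at 37C with compounds at 1:260 dilution of DMSO stock. Lysed, then beta-galactosidase activity read as FDG fluorescence (ex 480/em 540) after 30 min, with pre-read for autofluorescence.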
RXFP1 antag – qHTS Assay for Antagonists of the Relaxin Receptor RXFP1; Relaxin receptor 1 (Homo sapiens), Q9HBX9; HEK293-RXFP1, relaxin-stimulated cAMP HTRF, 30 min; hits give low values; activity change, negative = inhibition, % at 57.5 µM; actives 0.59% (n = 350,000);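 active = activity change of -60% or lower, but not beyond a set lower limit; inconclusive = change between -60% and -40%, or beyond the set limit; inactive = change above -40%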; also: % is scaled to controls: 0 for no effect and ±100 for the full control effect
Target sequence (Q9HBX9 whole entry, looked up): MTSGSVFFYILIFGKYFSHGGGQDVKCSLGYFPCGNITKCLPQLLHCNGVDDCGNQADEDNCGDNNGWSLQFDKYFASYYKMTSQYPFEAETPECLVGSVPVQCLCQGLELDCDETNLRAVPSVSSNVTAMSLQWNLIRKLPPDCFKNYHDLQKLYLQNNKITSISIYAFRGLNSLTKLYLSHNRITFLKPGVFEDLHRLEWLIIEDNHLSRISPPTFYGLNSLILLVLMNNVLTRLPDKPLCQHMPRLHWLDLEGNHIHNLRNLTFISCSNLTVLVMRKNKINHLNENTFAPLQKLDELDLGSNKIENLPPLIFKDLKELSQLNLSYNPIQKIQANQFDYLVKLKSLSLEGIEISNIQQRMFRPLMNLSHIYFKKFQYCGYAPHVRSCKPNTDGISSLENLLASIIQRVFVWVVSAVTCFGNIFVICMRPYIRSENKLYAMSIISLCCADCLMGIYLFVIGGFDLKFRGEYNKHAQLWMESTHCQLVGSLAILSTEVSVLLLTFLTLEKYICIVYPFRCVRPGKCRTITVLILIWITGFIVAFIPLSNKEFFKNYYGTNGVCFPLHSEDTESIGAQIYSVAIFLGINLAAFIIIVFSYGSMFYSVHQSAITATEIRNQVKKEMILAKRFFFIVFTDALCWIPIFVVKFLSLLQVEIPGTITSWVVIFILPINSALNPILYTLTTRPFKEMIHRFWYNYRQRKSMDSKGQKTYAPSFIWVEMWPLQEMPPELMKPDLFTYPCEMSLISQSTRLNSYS
gsp ag – qHTS for Agonist of gsp, the Etiologic Mutation Responsible for Fibrous Dysplasia/McCune-Albright Syndrome: qHTS. gsp mutant cells, cAMP HTRF, 30 min. actives 0.13% (n = 340,000). Potency, µM (highest dose often 76.9 µM), for the others: top-dose activation (cAMP increase), most hits filed as activators. AID 624287, 2012; active = well fitted activation curve with a large enough effect; inconclusive = small, poorly fitted or top-dose-only effect, or another doubt; inactive = no such curve, though single readings can be large or run the other way; cell line not stated here;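 also: phosphodiesterase inhibitor Ro 20-1724 added with compounds to block cAMP breakdown; potency is read from the fitted curve at half-maximal effect; nearly all actives have a fitted effect of over 60% in size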
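Cells stably selected in G418 were plated at 2000/well, grown 16-24 hr, then given compounds in DMSO with the PDE inhibitor […] (300 uM solution added) for 30 min at 37C; cAMP was read by HTRF.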
RXFP1 agonist – qHTS Assay for Agonists of the Relaxin Receptor RXFP1; actives 0.3% (n = 370,000); HEK293T-RXFP1 cAMP TR-FRET, 30 min; response scale: percent of porcine relaxin response, buffer zero; AID 2676, 2010; Potency, µM (series often up to 57.5 µM), without a hit: at the top dose activation, hits mostly activators; Relaxin receptor 1 (Homo sapiens), Q9HBX9; also: potency is read from the fitted curve at half-maximal effect; % is scaled to controls: 0 for no effect and ±100 for the full control effect; nearly all actives have a fitted effect of over 60% in size
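HEK293 cells stably expressing RXFP1, treated 30 min at 37C with compounds plus PDE4 inhibitor Ro 20174; cAMP measured by HTRF TR-FRET. Normalized to buffer and 29 nM porcine relaxin; EC50 by Hill fit.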
gsp antagonist – qHTS for Antagonists of gsp, the Etiologic Mutation Responsible for Fibrous Dysplasia/McCune-Albright Syndrome: qHTS; gsp-mutant cells, cAMP HTRF, 30 min; Potency, µM (top dose mostly 76.9 µM), inactives show at the top dose activity change, negative = inhibition, most hits filed as inhibitors; actives 0.4% (n = 340,000); AID 624288, 2012; calls by dose curve; cell line not stated here;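 also: intracellular cAMP measured with PDE inhibitor Ro 20-1724 present during compound exposure; potency is read from the fitted curve at half-maximal effect; % is scaled to controls: 0 for no effect and ±100 for the full control effect; nearly all actives have a fitted effect of over 65% in size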
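Cells in G418 medium, seeded 16-24 h, 37C; buffer exchange to DPBS + 1 mM CaCl2, 0.5 mM MgCl2, 0.05% BSA; cpds in DMSO + […] (300 uM stock), 30 min 37C; HTRF cAMP detection.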
* = called active by the depositor; [ ] = remark or other dose. Sampled rows, rich in hits. Any-hit rate of the full collection: about 1.1%. Unless noted, calls follow the shape of the dose curve; as a rule, active = well fitted curve in the direction sought with a large enough effect; inconclusive = small, poorly fitted or top-dose-only effect, or another doubt; inactive = no such curve, though single readings can be large; an effect the other way counts as inactive or inconclusive.

Cc1ccccc1OCCC(=O)OCC(=O)c1c(N)n(CC(C)C)c(=O)n(C)c1=O was read as Integrin act MD -31%, RXFP1 antag -10, gsp ag -2%[15.4 µM] and gsp antagonist 32µM*.
`O=C(Nc1ccccc1F)c1ccc([N+](=O)[O-])s1` gave S-ASM inh -7%, Integrin act MD 13µM*, RXFP1 antag -3, gsp ag 10%[15.4 µM], RXFP1 agonist 1% and gsp antagonist 0%.
CCOC(=O)c1c(C)oc2ccc(N(C(C)=O)S(=O)(=O)c3c(C)cc(C)cc3C)cc12 was read as RXFP1 agonist 0%.
For COc1ccc(CN(CCC(c2ccc(F)cc2)C2CCOC(C)(C)C2)C(=O)c2ccco2)cc1 (centres undefined) the results were S-ASM inh -12%, Integrin act MD -42%, RXFP1 antag -17, gsp ag 2%[15.4 µM], RXFP1 agonist 1% and gsp antagonist 22µM*.
Screening CCS(=O)(=O)Nc1ccc(C2=NN(C(=O)c3ccccc3)C(c3cccs3)C2)cc1 (centres undefined) returned S-ASM inh -9%, Integrin act MD -26%, RXFP1 antag -17, gsp ag 6%, RXFP1 agonist 0% and gsp antagonist 28µM*.
For CCNC(=S)N1CCN(c2nc(CC)nc3sc4c(c23)CCCC4)CC1 the results were S-ASM inh -7%, Integrin act MD -19%, RXFP1 antag -6, gsp ag -2%[15.4 µM], RXFP1 agonist 2% and gsp antagonist 25µM*.
For COc1ccc(Br)cc1S(=O)(=O)N(CC(=O)N1CCN(C)CC1)c1ccccc1 the results were S-ASM inh -1%, Integrin act MD 0%, RXFP1 antag -17, gsp ag inconclusive, RXFP1 agonist 0% and gsp antagonist 2%.
`Cc1cccc(CN2C(=O)/C(=C\c3ccc(C(=O)NCCN4CCOCC4)cc3)Sc3ccccc32)c1` gave S-ASM inh -5%, Integrin act MD inconclusive, RXFP1 antag -87*, gsp ag inconclusive, RXFP1 agonist 2% and gsp antagonist -13%.
For Brc1ccc(N/N=C(/N=Nc2nn[nH]n2)c2ccccc2)cc1 the results were S-ASM inh 10%, Integrin act MD -17%, RXFP1 antag -1, gsp ag -1%, RXFP1 agonist 2% and gsp antagonist 22µM*.
COc1ccccc1NC(=O)CCS(=O)(=O)c1ccc2nc(C)sc2c1 was read as RXFP1 antag 0 and RXFP1 agonist 3%.
`Cn1c(SCc2ccc(C(C)(C)C)cc2)nnc1C1COc2ccccc2O1` (centres undefined) gave S-ASM inh -14%, Integrin act MD 8%, RXFP1 antag -69*, gsp ag 29%, RXFP1 agonist -1% and gsp antagonist -26%.
Screening CCOc1cccc(C2c3[nH]c4ccccc4c3CCN2C(=O)CCc2ccccc2)c1 (centres undefined) returned RXFP1 antag 5 and RXFP1 agonist -1%.
`CCc1ccc(NC(=O)N2CCN(c3nnc(C)c4c(C)n(-c5ccc(Cl)cc5)nc34)CC2)cc1` gave RXFP1 antag -9 and RXFP1 agonist -4%.
COc1cc(C(C)=O)ccc1OCC(=O)Nc1ccc(S(=O)(=O)N2CCCCC2)cc1 was read as Integrin act MD -7%, RXFP1 antag -3 and gsp ag -72%.
For COC(=O)c1ccc(Nc2ncnc3c2cnn3-c2ccccc2)cc1 the results were RXFP1 antag 4 and RXFP1 agonist 19%.
For COc1ccc(OC)c(CNC(=O)Cn2ncc3c([nH]c4ccc(C)cc43)c2=O)c1 the results were RXFP1 antag 4 and RXFP1 agonist 0%.
For COc1cc(CNn2nnnc2N)cc(Br)c1OCC(=O)NC(C)(C)C the results were S-ASM inh 0%, Integrin act MD -22%, RXFP1 antag 1, gsp ag -19%, RXFP1 agonist 2% and gsp antagonist 6%.
O=C(CN(C(=O)c1csnn1)c1ccc(Cl)cc1)NC1CCCC1 was read as S-ASM inh 5%, Integrin act MD 13%, RXFP1 antag -9, gsp ag 15%, RXFP1 agonist 3% and gsp antagonist 5%.
`CN1c2ccccc2C(O)=C(C(=S)Nc2ccccc2)S1(=O)=O` gave S-ASM inh 12%, Integrin act MD 9%, RXFP1 antag 15, gsp ag 4%, RXFP1 agonist 0% and gsp antagonist inconclusive.
CCOC(=O)c1cccc(NC(=O)C2CCCN(S(=O)(=O)c3cc(Br)cc4c3N(C(=O)CC)CC4)C2)c1 (centres undefined) was read as RXFP1 agonist 4%.
For O=C(Nc1cccc(F)c1)Nc1cccc(Cl)c1 the results were S-ASM inh -2%, Integrin act MD inconclusive, RXFP1 antag -4, gsp ag -19%, RXFP1 agonist 0% and gsp antagonist -18%.
Screening Cn1c2ccccc2c2cc(/C=N/NC(=O)c3cc(O)cc(O)c3)ccc21 returned S-ASM inh -7%, Integrin act MD 1%, RXFP1 antag -25, gsp ag -31%, RXFP1 agonist 4% and gsp antagonist -2%.
`COc1ccc(-n2nc(C(=O)NCC(=O)NCCCN3CCOCC3)c3ccccc3c2=O)cc1OC` gave S-ASM inh -4%, Integrin act MD -15%, RXFP1 antag 11, gsp ag 52%[15.4 µM], RXFP1 agonist 14µM* and gsp antagonist 33%.
For O=[N+]([O-])c1ccc(-c2cn3c(n2)CCC3)cc1 the results were S-ASM inh -11%, Integrin act MD 14%, RXFP1 antag 1, gsp ag 14µM*, RXFP1 agonist inconclusive and gsp antagonist 4%.
For COc1cccc2c(=O)cc(C)n(CC(=O)Nc3ccc(C)c(C)c3)c12 the results were S-ASM inh -5%, Integrin act MD -53%, RXFP1 antag -16, gsp ag 37%, RXFP1 agonist -1% and gsp antagonist -23%.
Screening CNC(=O)c1c(I)c(NC(C)=O)c(I)c(C(=O)O)c1I returned RXFP1 antag 6.
`CCOc1ccccc1NC(=O)c1cnn2c(C(F)F)cc(-c3ccccc3)nc12` gave RXFP1 agonist 3%.
